We go through 12 compounds from PubChem BioAssay (NCATS).

Results filed as inconclusive are left out. The source made the active and inactive calls. Unless noted, the call rests on the fitted dose curve; in most records, active means well fitted curve in the direction sought with a large enough effect; inconclusive means small, poorly fitted or top-dose-only effect, or another doubt; inactive means no such curve, though single readings can be large; an effect the other way counts as inactive or inconclusive.

Assay [1] can be described thus: S16 Schwann cell PMP22 intronic element beta-lactamase assay (AID 624044; calls by dose curve; further: nearly all actives have a fitted effect of over 15% in size). The gist of the method:
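Rat S16 Schwann cells with beta-Lac driven by a PMP22 intronic element, compound-treated 24 h at 37 °C. LiveBLAzer FRET B/G read: 460 nm normalized to potassium clavulanate vs DMSO; 535 nm FRET as viability; concentration-effect curves classified.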

Another assay concerns 3D7. Kind of assay: qHTS profiling for inhibitors of Plasmodium falciparum proliferation (AID 504749). Further: nearly all actives have a fitted effect of over 60% in size. Further: potency means the concentration at half of the fitted maximal effect. The conditions noted are these: P. falciparum in erythrocytes, SYBR Green DNA, 72 h; series mostly up to 12.8 µM. The gist of the method:
(§1)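 P. falciparum-infected erythrocytes (0.3% parasitemia, 2.5% hematocrit) incubated with compound 72 h at 37 C, 5% CO2. Parasite DNA detected by SYBR Green after lysis, overnight at room temperature; normalised to 0.29 uM artemisinin and DMSO.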

Another assay has as its system AS120. Described as above. The conditions noted are these: P. falciparum in erythrocytes, SYBR Green DNA, 72 h; series mostly up to 12.8 µM. The gist of the method:
as §1

In another assay the test system is ATS189. The assay is described as above. The conditions noted are these: P. falciparum in erythrocytes, SYBR Green DNA, 72 h; series mostly up to 12.8 µM. The procedure, abridged: as §1
The next assay concerns CP185. The description is as above. The conditions noted are these: P. falciparum in erythrocytes, SYBR Green DNA, 72 h; series mostly up to 12.8 µM. The procedure, abridged: as §1
Another assay relates to CP191. Described as above. The conditions noted are these: P. falciparum in erythrocytes, SYBR Green DNA, 72 h; series mostly up to 12.8 µM. The procedure, abridged:
as §1

The next assay deals with CP237. Described as above. The conditions noted are these: P. falciparum in erythrocytes, SYBR Green DNA, 72 h; series mostly up to 12.8 µM. The procedure, abridged: as §1
The next assay has as its system CP247. Described as above. The conditions noted are these: P. falciparum in erythrocytes, SYBR Green DNA, 72 h; series mostly up to 12.8 µM. The gist of the method: as §1
Another assay deals with CP256. The assay is described as above. The conditions noted are these: P. falciparum in erythrocytes, SYBR Green DNA, 72 h; series mostly up to 12.8 µM. The gist of the method:
as §1

The subject of the next assay is CP297. The description is as above. The conditions noted are these: P. falciparum in erythrocytes, SYBR Green DNA, 72 h; series mostly up to 12.8 µM. The procedure, abridged: as §1
The next assay deals with CP315. Described as above. The conditions noted are these: P. falciparum in erythrocytes, SYBR Green DNA, 72 h; series mostly up to 12.8 µM. The procedure, abridged: as §1
For the next assay, the system named is CP329. The description is as above. The conditions noted are these: P. falciparum in erythrocytes, SYBR Green DNA, 72 h; series mostly up to 12.8 µM. The procedure, abridged:
as §1

The test system of another assay is ECU. The description is as above. The conditions noted are these: P. falciparum in erythrocytes, SYBR Green DNA, 72 h; series mostly up to 12.8 µM. The procedure, abridged: as §1
Another assay deals with JCK. Described as above. The conditions noted are these: P. falciparum in erythrocytes, SYBR Green DNA, 72 h; series mostly up to 12.8 µM. The gist of the method:
as §1

The test system of a further assay is N140. The assay is described as above. The conditions noted are these: P. falciparum in erythrocytes, SYBR Green DNA, 72 h; series mostly up to 12.8 µM. The gist of the method: as §1
A further assay concerns PAD. The description is as above. The conditions noted are these: P. falciparum in erythrocytes, SYBR Green DNA, 72 h; series mostly up to 12.8 µM. The gist of the method: as §1
The subject of the next assay is PC49. Described as above. The conditions noted are these: P. falciparum in erythrocytes, SYBR Green DNA, 72 h; series mostly up to 12.8 µM. The gist of the method: as §1
Another assay has as its system TAB113. The description is as above. The conditions noted are these: P. falciparum in erythrocytes, SYBR Green DNA, 72 h; series mostly up to 12.8 µM. The gist of the method: as §1
Assay [2] in a line: S16 Schwann cell viability assay (CellTiter-Glo assay) (AID 624031).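 Further: cellular ATP luminescence as a viability measure; nearly all actives have a fitted effect of over 70% in size.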 The gist of the method: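 Native S16 rat Schwann cells, 500-750 cells/well in DMEM with 10% FBS, dosed with compound after overnight culture and incubated 24h at 37 degree Celsius/5% CO2. Viability by CellTiter-Glo luminescence; % activity normalized to no-cell wells and DMSO-treated cells.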
The next assay deals with W2. Kind of assay: qHTS profiling for inhibitors of Plasmodium falciparum proliferation (AID 504749). Further: nearly all actives have a fitted effect of over 60% in size. Further: potency means the concentration at half of the fitted maximal effect. The conditions noted are these: P. falciparum in erythrocytes, SYBR Green DNA, 72 h; series mostly up to 12.8 µM. The gist of the method:
as §1

Take `C[C@H]1CS(=O)(=O)CCN1/N=C\c1ccc([N+](=O)[O-])o1`: the Potency result (in assay [1]; in the assay on 3D7; with AS120; in the assay on ATS189; with CP185; in the assay on CP191) was “inactive” throughout. Besides, the Potency entry in the assay on CP237, in the assay with CP247, in the assay with CP256, in the assay with CP297, in the assay with CP315 and in the assay on CP329 was “inactive” in each case. For the same compound, the Potency entry in the assay on ECU, with JCK, with N140, with PAD, in the assay on PC49 and in the assay with TAB113 was “inactive” in each case.

On to `C=C1c2c(Cl)ccc(O)c2C(O)=C2C(=O)[C@@]3(O)C(O)=C(C(N)=O)C(=O)[C@@H](N(C)C)[C@@H]3[C@@H](O)[C@H]12`, for which, in assay [2], the result was inactive. In addition, the Potency result (in assay [1]; in the assay on AS120; in the assay on CP185; with CP191; with CP247; with CP256) was “inactive” each time. Besides, the Potency result in the assay on CP297, in the assay on CP315, in the assay on CP329, in the assay with JCK, in the assay on N140 and with PAD was “inactive” in each case. In addition, the Potency result in the assay on PC49 was “inactive”. Further, in the assay with W2, the Potency is 6.42 µM (active).

For the compound `CN(C/C=C\c1ccccc1)Cc1cccc2ccccc12`, the Potency entry (in assay [1]; in the assay on 3D7; in the assay on AS120; with ATS189; in the assay with CP185; in the assay on CP191) was “inactive” throughout. Besides, the Potency entry in the assay on CP237, in the assay with CP247, in the assay on CP256, in the assay with CP315, in the assay with CP329 and with ECU was “inactive” each time. Besides, the Potency entry with JCK, in the assay on N140, in the assay on PAD, in the assay on PC49 and in the assay on TAB113 was “inactive” in each case.

With `O=C1O[C@@H]([C@@H](O)CO)[C@@H](O)[C@H]1O`, the Potency result (in assay [1]; in the assay with 3D7; with AS120; in the assay on ATS189; with CP185; with CP191) was “inactive” each time. Moreover, the Potency entry with CP237, with CP247, in the assay with CP256, in the assay on CP297, in the assay with CP315 and with CP329 was “inactive” throughout. Besides, the Potency entry with ECU, in the assay on JCK, with N140, in the assay on PAD, in the assay on PC49 and in the assay with TAB113 was “inactive” throughout. Also, the Potency result with W2 was “inactive”.

Take `CC[C@](C)(CN(C)C)OC(=O)c1ccccc1`: the outcome in assay [2] was inactive. Besides, the Potency result (in [1]; in the assay on 3D7; in the assay with AS120; in the assay on ATS189; in the assay with CP185; in the assay with CP191) was “inactive” throughout. Besides, the Potency result in the assay on CP247, with CP256, in the assay with CP297, in the assay with CP315, with CP329 and with ECU was “inactive” in each case. The Potency result in the assay on JCK, in the assay with N140, in the assay with PAD, in the assay with PC49 and in the assay on TAB113 was “inactive” throughout. Moreover, the Potency with W2 was 2.87 µM (active).

In the case of `COc1ccc(OC)c([C@H](O)CNC(=O)CN)c1`, the compound was classed as inactive in assay [2]. The Potency result in the assay on 3D7, in the assay on AS120, in the assay with ATS189, with CP185, in the assay on CP191 and in the assay with CP237 was “inactive” in each case. Further, the Potency entry with CP247, in the assay on CP256, in the assay on CP297, with CP315, in the assay with CP329 and in the assay on ECU was “inactive” each time. In addition, the Potency result with JCK, in the assay with N140, in the assay on PAD, in the assay with PC49, in the assay with TAB113 and in the assay on W2 was “inactive” each time.

For `Cc1onc(-c2ccccc2Cl)c1C(=O)N[C@H]1C(=O)N2[C@H]1SC(C)(C)[C@H]2C(=O)O`, in assay [2], the compound was classed as inactive. Also, the Potency entry (in assay [1]; in the assay with 3D7; in the assay with AS120; in the assay on ATS189; in the assay on CP185; in the assay on CP191) was “inactive” each time. Also, the Potency entry in the assay on CP237, in the assay on CP247, in the assay on CP256, in the assay on CP297, in the assay on CP315 and in the assay on CP329 was “inactive” throughout. Further, the Potency entry in the assay with ECU, in the assay on JCK, in the assay on N140, in the assay on PAD, with PC49 and in the assay on TAB113 was “inactive” in each case. In the assay with W2, the Potency entry was “inactive”.

For `Cc1ccc2c(c1)c1c3n2CCN[C@H]3CCC1`, the Potency result (in assay [1]; in the assay with 3D7; with AS120; with CP185; in the assay on CP191; with CP247) was “inactive” in each case. In addition, the Potency entry in the assay on CP256, in the assay on CP315, in the assay on CP329, in the assay on JCK, in the assay on N140 and in the assay with PC49 was “inactive” in each case. In addition, the Potency entry in the assay on TAB113 is “inactive”. Further, the Potency in the assay with CP237 was 12.6 µM (active).

In the case of `CCCCC[C@H](O)/C=C\[C@H]1[C@H](C/C=C\CCCC(=O)O)[C@@H](O)C[C@H]1O` (tested in a mixture with another compound), in assay [2], the compound was called inactive. Moreover, the Potency entry (in assay [1]; in the assay on 3D7; in the assay on AS120; in the assay on ATS189; with CP185; in the assay on CP191) was “inactive” throughout. For the same compound, the Potency result in the assay on CP237, in the assay on CP247, with CP256, in the assay with CP297, in the assay with CP315 and in the assay with CP329 was “inactive” each time. Further, the Potency result with ECU, in the assay with JCK, in the assay with N140, with PAD, in the assay with PC49 and in the assay on TAB113 was “inactive” each time. In addition, the Potency entry with W2 was “inactive”.

`CS(=O)(=O)c1ccc([C@H](O)[C@H](CF)NC(=O)C(Cl)Cl)cc1`: the call in [2] was inactive.

Turning to `CC(=C(CCOP(=O)(O)O)SC(=O)c1ccccc1)N(C=O)Cc1cnc(C)nc1N`, the call in [2] was inactive. For the same compound, the Potency result (in assay [1]; in the assay with 3D7; in the assay with AS120; in the assay with ATS189; with CP185; in the assay on CP191) was “inactive” in each case. Also, the Potency result in the assay on CP237, with CP247, with CP256, with CP297, in the assay with CP315 and in the assay on CP329 was “inactive” throughout. For the same compound, the Potency result in the assay with ECU, with JCK, in the assay on N140, in the assay with PAD, in the assay with PC49 and in the assay on TAB113 was “inactive” in each case. Further, the Potency result with W2 was “inactive”.

Turning to `O=C(N/N=C\c1ccc([N+](=O)[O-])o1)c1ccc(O)cc1`, the Potency entry in [1] was “inactive”. In addition, the Potency with 3D7 is 1.58 µM (active); in the assay on AS120 it was 2.82 µM (active); in the assay on ATS189, 3.16 µM (active); with CP185, 2.24 µM (active); in the assay with CP191 it was 3.16 µM (active); with CP237, 2.51 µM (active). In addition, the Potency in the assay on CP247 was 2.82 µM (active); with CP256, 3.55 µM (active); in the assay on CP297, 3.22 µM (active); with CP315, 5.73 µM (active); in the assay on CP329, 5.73 µM (active); in the assay on ECU, 1.78 µM (active). For the same compound, the Potency in the assay with JCK was 3.98 µM (active); with N140 it was 3.16 µM (active); with PAD it was 2.51 µM (active); with PC49, 2.24 µM (active); in the assay on TAB113, 3.16 µM (active); in the assay with W2, 1.81 µM (active).
